Screening results as filed in PubChem BioAssay.
An excerpt weighted towards active compounds, which were near 8% of everything screened.
LASV entry inh – Lassa virus entry inhibition | Lassa virus pseudotype entry inhibition, cell reporter | Potency, µM (series often up to 37.9 µM), actives largely listed as inhibitors | 300,000 compounds, 1.2% hits; calls by dose curve; tested in HEK293 cells; also: nearly all actives have a fitted effect of over 50% in size
SARS PLP yeast – SARS-CoV PLP inhibition in yeast; S. cerevisiae expressing SARS-CoV PLpro, growth rescue; Potency, µM (doses to about 32.9 µM), usual class: activators; 330,000 compounds, 0.19% hits; AID 485353; calls by dose curve; also: nearly all actives have a fitted effect of over 55% in size
MARV entry inh – inhibitors of Marburg virus binding or cell entry; Marburg virus pseudotyped entry inhibition, cell reporter; Potency, µM (doses to about 37.8 µM), usual class: inhibitors; 300,000 compounds, 1.8% hits; AID 540276; calls by dose curve; tested in HEK293 cells
HCV inh – inhibitors of hepatitis C virus infection. Potency, µM (highest dose often 41.8 µM), hits mostly inhibitors. Huh7.5.1 HCVcc-Cre infection, luciferase reporter, 44 h. 340,000 compounds, 3.4% hits; active = well fitted inhibition curve with a large enough effect; inconclusive = small, poorly fitted or top-dose-only effect, or another doubt; inactive = no such curve, though single readings can be large or run the other way
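Luciferase read-out (15 sec integration) after a 15 min room-temperature substrate step quantifies HCVcc-Cre infection. Cells, 1,000 per well, had compound added 4 h post-plating, then virus at ~0.5 moi, and were cultured 44 h.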
HCMV inh – human cytomegalovirus inhibition | 410,000 compounds, 4.5% hits | HFF cells, HCMV-luciferase reporter, 72 h; hits give low values | activity change, negative = inhibition, % at 57.5 µM | AID 1259415; in the data active = activity change below about -60%; inconclusive = no clear call, values can overlap the other calls; inactive = above about -39%
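Screen run at 2 compound doses on HFFs infected with reporter HCMV, MOI 1 PFU/cell. Luciferase activity from cell lysates at 72 h post infection gave inhibition relative to buffer-only and Salinomycin wells.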
FMDV inh – antivirals against foot and mouth disease virus. FMDV antiviral cell-based qHTS. AID 1159524. 410,000 compounds, 1.2% hits. Potency, µM (highest dose often 57.9 µM), usual class: inhibitors; calls by dose curve; tested in HEK293T cells; also: read-out not given here; nearly all actives have a fitted effect of over 45% in size
A number is an active result; i = inactive; ? = inconclusive; nt = no result given; ! = not confirmed by another sample; [ ] = another dose, or the depositor's remark.

SMILES	LASV entry inh	SARS PLP yeast	MARV entry inh	HCV inh	HCMV inh	FMDV inh
COc1ccc(N/C=C(\C#N)c2ccc(OCCCF)cc2)cc1	i	i	?	?	-91	i
COc1ccc(/C=N/NC(=O)CCn2c3ccccc3c3ccccc32)cc1O	?	i	?	6.3µM	i	nt
CC1(C)CC2CC(C)(CN2/C=C2/CCCCC2=O)C1 (stereo not given)	i	i	i	i	i	i
N#Cc1nc(Cc2ccccc2)oc1N1CCC(Cc2ccccc2)CC1	7.1µM	i	i	i	i	i
CCOC(=O)c1c(C)[nH]c(C)c1C(=O)COc1ccc(NC(=O)c2ccco2)cc1	i	i	i	i	-64	i
Cc1ccc(NC(=O)c2ccc(NCCCN3CCC(C)CC3)c([N+](=O)[O-])c2)c(C)c1	nt	i	nt	11.2µM	?	i
Cc1cccc(/C=C2\Sc3ccc(C(=O)NCC4CCCO4)cc3N(C)C2=O)c1 (stereo not given)	?	i	7.1µM	?	i	i
COc1cccc(CSc2nc3cc4c(cc3cc2C)OCCO4)c1	?	i	?	?	i	i
Cc1nc(-c2nc(CC(=O)NNC(=O)c3ccc(Cl)cc3)cs2)cs1	?	i	i	i	i	i
CCOC(=O)C1=C(C)C(c2cccc(Oc3ccccc3)c2)NC(=S)N1 (stereo not given)	8.9µM	i	?	?	?	28µM
O=C(NCc1ccco1)C1CCN(C(=O)c2cc3sccc3n2Cc2ccc(Cl)cc2)CC1	?	i	11.6µM!	?	nt	nt
CC1CCN(S(=O)(=O)c2cc(C(=O)N3CCN(c4ccccc4F)CC3)n(C)c2)CC1	i	nt	nt	nt	i	i
CCC1(C2CCN(C(=O)c3cc(F)ccc3F)CC2)NC(=O)N(CCc2scnc2C)C1=O (stereo not given)	nt	nt	nt	nt	nt	i
CCOc1ccc(C(=O)c2ccccc2C(=O)O)cc1OCC	i	i	i	i	i	i
CCN1CCN(c2cc(C)c3cc(NC(=O)Cc4ccccc4OC)ccc3n2)CC1	i	i	i	?	i	i
OC(c1ccc2c(c1)CN(Cc1c[nH]c3ccccc13)CCO2)c1ccccn1 (stereo not given)	nt	nt	nt	nt	nt	i
Cc1cc(C)c(NC(=O)CCCN2CCCC2)c(C)c1	i	i	i	i	-67.2	i
c1ccc(-c2cc3ccccc3[nH]2)cc1	nt	i	nt	?	-65	i
Cn1c(=O)c2sccc2n2c(CCCC(=O)Nc3ccc(Oc4ccccc4)cc3)nnc12	i	nt	nt	nt	-65	?
O=C(Cn1c(=O)c2sccc2n(Cc2cccc([N+](=O)[O-])c2)c1=O)NCCc1ccccc1	i	i	?	?	i	i
COC[C@H]1O[C@@H](c2c(OC)cc(OC)cc2OC)[C@H](OC)[C@@H](OC)[C@H]1OC	nt	nt	i	nt	nt	nt
CCc1ccc(-n2nc(C)c3c2NC(=O)CSC3c2ccc(OC)cc2OC)cc1 (stereo not given)	i	nt	?	nt	-67.4	i
O=C(Nc1ccccc1)c1cccc(S(=O)(=O)Nc2cccc(F)c2)c1	i	nt	nt	nt	i	i
O=C(Oc1ccccc1)c1cc2ccccc2oc1=O	?	i	i	i	i	i
COCCNC(=O)C1CCCN(C(=O)c2ccc3c(c2)C(C)(C)CCC3(C)C)CC1 (stereo not given)	nt	nt	nt	nt	i	i
SMILES	LASV entry inh	SARS PLP yeast	MARV entry inh	HCV inh	HCMV inh	FMDV inh
Cc1[nH]n(-c2ccccc2)c(=O)c1C(C[N+](=O)[O-])c1ccc(Br)cc1 (stereo not given)	?	i	i	i	-104	?
COc1cc(CNCCCN2CCOCC2)ccc1OCC(=O)Nc1cccc(C(F)(F)F)c1	?	i	?	10µM	i	i
Nc1nccc(SCc2ccc(Cl)cc2Cl)n1	?	nt	i	i	i	i
O=C(NCc1ccccc1F)[C@H]1[C@H](CO)[C@H]2Cn3c(cccc3=O)[C@H]2N1CC1CC1	nt	nt	nt	nt	i	nt
O=C(c1cc(-c2ccccc2)nc2ccccc12)N1CCCC1	i	i	?	i	i	i
CCOc1ccc(Cc2nccc3cc(OCC)c(OCC)cc23)cc1OCC	nt	nt	nt	nt	nt	i
COC1=C(N)C(=O)c2nc(-c3nc(C(=O)O)c(C)c(-c4ccc(OC)c(OC)c4O)c3N)ccc2C1=O	0.082µM	i	0.058µM	0.32µM	nt	4µM
CCn1c(C(=O)N2CCCC(C(=O)NCCCc3ccccc3)C2)cc2sccc21 (stereo not given)	i	i	?	?	-70	nt
COc1cc(CCNC(=O)c2ccccc2NC(=O)C2=C(C)OCCS2)cc(OC)c1OC	nt	i	nt	i	i	?
c1ccc(C(c2nnnn2Cc2cccs2)N2CCN(C3CCCC3)CC2)cc1 (stereo not given)	i	i	?	i	i	i
O=C1C=CC(=O)c2c(O)c(CO)c(CO)c(O)c21	i	nt	?	i	i	35µM
Cc1c(C(=O)NC(C)(C)C)sc2ncnc(NCCN(C)C)c12	nt	nt	nt	nt	nt	i
CCc1nn(C(C)C(=O)N2CCc3ccccc3C2)c(=O)c2cc3occc3n12 (stereo not given)	i	i	i	i	i	i
Cc1cccc(NC(=O)CSc2nc3nc4c(cc3c(=O)n2-c2ccccc2)CCCC4)c1	i	i	10µM	?	i	i
CC1=CC2/C=C(\C)CCC(O)C(O)/C=C/C(=O)C23C(=O)NC(CC(C)C)C3C1C (stereo not given)	nt	i	nt	?	nt	6.3µM
Cc1cc(C)cc(NC(=O)CCN2CCOCC2)c1	nt	i	nt	i	i	i
CCN1CCN(CC(=O)Nc2ccc(S(=O)(=O)N3C(C)CCCC3C)cc2)CC1 (stereo not given)	i	i	i	i	-99	i
CC1(C)[C@H]2CC[C@]1(C)[C@H](OC(=O)CC(=O)O)C2	nt	nt	i	nt	nt	nt
O=C(CCCn1ncn2c(cc3occc32)c1=O)NCc1cccc(Cl)c1	nt	i	nt	i	i	i
O=C(N/C(=C/c1ccc(Cl)cc1)C(=O)N1CCOCC1)c1ccccc1	i	i	?	i	-78.0	i
CCCNc1ccc(-c2nc(-c3ccncc3)no2)cc1[N+](=O)[O-]	i	nt	i	nt	i	i
C/C(=N\N1C(=O)c2ccccc2NC1c1ccccc1)c1ccccc1O (stereo not given)	nt	i	nt	?	-91.7	i
COc1ccc(N(Cc2cccs2)C(=O)COc2ccc([N+](=O)[O-])cc2)cc1	i	nt	i	nt	?	?
COc1cccc(/C=C2\SC(=S)N(CCC(=O)Nc3ccc(O)cc3)C2=O)c1	nt	i	nt	?	i	i
N#CC1=C(N)C(C#N)(C#N)[C@H](c2ccoc2)[C@H]2CN(Cc3ccccc3)CC=C12	i	i	6.3µM	i	?	?
Cc1ccc(/C=C/c2nc3ccccc3s2)s1	6.31µM	i	?	i	?	?
